This is part of a sample that, as a whole, favours compounds with a hit. Of some 79,000 tested, about 15% had one in any assay. Cut-off read from the data, not from the text of the source: active = growth inhibition above about 70%; inactive = the rest.
Legend:
[1] = NCI Yeast Anticancer Drug Screen. Data for the rad50 strain (AID 155);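 note: 0% = growth of vehicle-only cultures of the same strain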; conditions: S. cerevisiae rad50 strain growth inhibition; at 50.0 µM; active compounds read high
Summary of the method: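 Vehicle-treated cultures provide the reference for the growth inhibition reported for compound-exposed, repair-deficient yeast.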

[2] = NCI Yeast Anticancer Drug Screen. Data for the mec2-1 strain (AID 157); conditions: S. cerevisiae mec2-1 strain, at 50.0 µM, active compounds read high
Summary of the method: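 Using mec2-1 yeast: add compound, measure growth, express inhibition versus vehicle-treated cultures.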

[3] = NCI Yeast Anticancer Drug Screen. Data for the sgs1 mgt1 strain (AID 161);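 note: 0% = growth of cultures given vehicle only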; conditions: S. cerevisiae sgs1 mgt1 strain, at 50.0 µM, active compounds read high
Summary of the method: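 Growth of a repair-deficient yeast mutant was monitored after compound treatment and expressed as inhibition relative to vehicle-treated cultures.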

[4] = NCI Yeast Anticancer Drug Screen. Data for the cln2 rad14 strain (AID 165);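 note: 0% = growth equal to vehicle treated cultures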; conditions: S. cerevisiae cln2 rad14 strain, at 50.0 µM, active compounds read high
Summary of the method: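 Yeast strain cln2 rad14, bearing defects in cell cycle control and DNA repair, serves as the test system; values reflect growth inhibition compared with vehicle.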

[5] = NCI Yeast Anticancer Drug Screen. Data for the bub3 strain (AID 167); conditions: S. cerevisiae bub3 mutant strain, at 50.0 µM, active compounds read high
Summary of the method: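 Mutant yeast screening strain plus compound; vehicle-treated cultures serve as the 0% inhibition reference.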

[6] = NCI Yeast Anticancer Drug Screen. Data for the mlh1 rad18 strain (AID 175); conditions: S. cerevisiae mlh1 rad18 strain growth inhibition; at 50.0 µM; active compounds read high
Summary of the method: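 Steps: expose repair-defective yeast to compound; measure growth; express inhibition against vehicle-treated controls.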

Measured: growth inhibition

Cc1ccc2c(c1)SC(c1cc3c(cc1Br)OCO3)S2 (stereo unspecified)
inactive: [1] -10.7% | [2] -22.1% | [3] 4.65% | [4] 34.9% | [5] 32.5% | [6] -18.4%

Clc1ccc(-c2csc3nc(-c4cccs4)nn23)cc1
inactive: [1] -0.05% | [2] -16.6% | [3] 16.6% | [4] 1.65% | [5] -6.95% | [6] -5.3%

C=CCC1(CO)CCCCC1O (stereo unspecified)
inactive: [1] 1.6% | [2] 1.5% | [3] 16.4% | [4] -73.4% | [5] 10.3% | [6] 3.2%

CC/C(C)=N/NS(C)(=O)=O
inactive: [1] 12.8% | [2] -7.55% | [3] -0.35% | [4] 2.25% | [5] -44.8% | [6] -10.9%

NC(=S)c1ccccn1
inactive: [1] 18.6% | [2] 11.4% | [3] 32.8% | [4] -22.5% | [5] 2.4% | [6] 26.9%

COc1ccc(OC)c(C(C)=O)c1
inactive: [1] -59% | [2] -66% | [3] -94% | [4] 1.75% | [5] -34.2% | [6] -29.4%

O=C(O)c1cccn1-c1ccccc1
inactive: [1] -4.05% | [2] -24.6% | [3] -1.55% | [4] -21.1% | [5] -10.2% | [6] -15.6%

COc1ccc2nc3ccccc3c(NCCCN(C)C)c2c1[N+](=O)[O-]
inactive: [1] -8.1% | [2] -19.6% | [3] 12.9% | [4] -22.2% | [5] -13.3% | [6] -4.7%

O=C1CCCCCCCCCCC1
inactive: [1] -8.1% | [2] -62.7% | [3] -17.6% | [4] 15.2% | [5] -17.1% | [6] 3.1%

Cc1ccc2cccc(CCOC(=O)c3ccc([N+](=O)[O-])cc3)c2c1
inactive: [1] -13.5% | [2] -19.1% | [3] -15.3% | [4] -19.1% | [5] -8.35% | [6] 4.7%

Cc1ccc([N+](=O)[O-])c2c(NCCCN(C)C)ccnc12
inactive: [1] 42.2% | [2] 16.1% | [3] 20% | [4] 4.7% | [5] 13.2% | [6] 49.2%

CCCCCC(=O)C(C)=O
inactive: [1] -22.8% | [2] -5.9% | [3] -0.9% | [4] -20.8% | [5] -20.8% | [6] -12.2%

CCOC(=O)/C(=C\c1c(C)[nH]c2ccccc12)P(=O)(OCC)OCC
inactive: [1] -15.2% | [2] -15.7% | [3] -22.9% | [4] -0.3% | [5] -8.95% | [6] 11.5%

CC(Cc1ccccc1)NC(=O)CCCN1C(=O)c2ccccc2C1=O (stereo unspecified)
inactive: [1] -2.55% | [2] 1% | [3] -10.7% | [4] -37.8% | [5] 6.4% | [6] -5.15%

c1cc2c3c(cccc3c1)-c1nc3c(ccc4ccccc43)nc1-2
inactive: [1] -0.15% | [2] 22.8% | [3] 19.6% | [4] 11.6% | [5] 10.4% | [6] 12.3%

COC(=O)c1cc(C(=O)OC)c(C/C(=N/Nc2ccc([N+](=O)[O-])cc2[N+](=O)[O-])C(=O)Nc2cccc(C(F)(F)F)c2)nc1C/C(=N/Nc1ccc([N+](=O)[O-])cc1[N+](=O)[O-])C(=O)Nc1cccc(C(F)(F)F)c1
inactive: [1] 57% | [2] -5.95% | [3] 1.15% | [4] 25.4% | [5] 37.9% | [6] 59.8%

O=C(O)CSc1n[nH]c(-c2ccc(O)cc2)n1
inactive: [1] -18.3% | [2] -7.25% | [3] -7.5% | [4] 18.6% | [5] 4.95% | [6] 37.2%

O=Nc1c(O)c(S(=O)(=O)O)cc2cc(S(=O)(=O)O)ccc12
inactive: [1] 24.9% | [2] -1.8% | [3] 51.1% | [4] 17.9% | [5] 37.6% | [6] 11.2%

Nc1c(-c2ccccc2[N+](=O)[O-])nc2ccccn12
inactive: [1] -16.1% | [2] -43.5% | [3] -49.3% | [4] -2.15% | [5] -19.2% | [6] -21.1%

CCCCCCCCCCCCOc1cccc(OCCCCCCCCCCCC)c1
inactive: [1] 29.4% | [2] -4.75% | [3] 21.8% | [4] -41.1% | [5] -1.9% | [6] -19.1%

N#CC(C#N)N=Cc1ccncc1
inactive: [1] 14.2% | [2] 12.2% | [3] -21.6% | [4] -12.8% | [5] -1.1% | [6] -29.2%

— PubChem BioAssay (NCI)
